The structures appear in SMILES notation. About 79,000 compounds went through this panel and 15% of them were active in at least one assay; those are over-represented in the sample as a whole. A number with no mark means an inactive call. Cut-off read from the data, not from the text of the source: active = growth inhibition above about 70%; inactive = the rest.

This experiment can be described thus: NCI Yeast Anticancer Drug Screen. Data for the sgs1 mgt1 strain (AID 161).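 Note: 0% = growth of cultures given vehicle only.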 The conditions noted are these: S. cerevisiae sgs1 mgt1 strain, at 50.0 µM, hits give high values. In a few lines: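 Yeast cells carrying a defined DNA-repair defect were exposed to test compounds. Growth inhibition was measured relative to vehicle-treated controls.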
In the case of `OCC(CN1CCCCC1)(CN1CCCCC1)CN1CCCCC1`, the growth inhibition was -14.6%.
Under `Cc1ccccc1NCC#N` stands -19.2%.
The result for `O=C1c2ccccc2C(=O)N1CCc1ccccn1` reads 3.95%; that for `O=C(N/N=C/c1ccc(Cl)cc1)c1cc(-c2ccccc2)nc2ccccc12`, 17.4%; that for `CCN(c1ccc(Br)cc1)c1ccc(Br)cc1`, -23.2%.
Under `COc1ccc(C(=O)c2ccccc2C(=O)c2ccc(OC)cc2)cc1` stands -1.4%.
Take `COc1ccc(NC(=O)c2cccc([N+](=O)[O-])c2)cc1`: the growth inhibition is 24.6%.
`OCC(O)C(O)C(O)C(O)CN=Cc1ccccc1O` (stereo not given): the growth inhibition was -10.7%.
The result for `CC1CC(C)SC(C)S1` (stereo not given) reads -10.1%; that for `CC(=O)Oc1ccc2cc(Br)ccc2c1N(C(C)=O)C(C)=O`, 10.8%; that for `C/C(=N\NC(=O)c1cccnc1)c1cccc(/C(C)=N/NC(=O)c2cccnc2)n1.CC(=O)[O-].CC(=O)[O-].[Zn+2]`, -2.6%.
Under `Cc1ccc2nc(N)nc(N)c2c1` stands -8.4%; under `CC(=O)Nc1ccc(S(=O)(=O)CO)cc1`, 19.6%; under `COc1ccc(C(=O)c2ccccc2)c(OC(=O)Nc2ccc(Cl)cc2)c1`, 14.9%.
The result for `CC1(n2nc(-c3ccccc3)n(-c3ccccc3)c2=O)CSC1` reads -31.1%; that for `O=C(O)c1ccc(Nc2nc3ccccc3nc2C(=O)O)cc1`, -33.2%; that for `CCOC(=O)C(C(=O)OCC)(C(=O)C(F)(F)C(F)(F)C(F)(F)C(F)(F)C(=O)C(C(=O)OCC)(C(=O)OCC)c1ccccc1)c1ccccc1`, -3.7%.
As to `COC1/C=C\C=C(/C)C(=O)Nc2cc3nc4cccc(Br)c4oc-3c(c2=O)CC(C)CC(OC)C(O)C(C)/C=C(\C)C1OC(N)=O` (stereo not given), the growth inhibition was 26.2%.
As for `O=C1CC(NC(=O)c2ccccc2)C(=O)O1` (stereo not given), the growth inhibition is 18.8%.
The result for `Cc1ccc2c(N(C)C)cc(N(C)C)nc2c1C` reads -9.2%.
For the compound `CC1(C)C2CCC(OC(=O)c3ccc([N+](=O)[O-])cc3)C1C2` (stereo not given), the growth inhibition is 3.5%.
The result for `O=CSC(=Nc1ccc(Cl)cc1)NC(=O)COc1ccc(Cl)cc1` reads 58.9%.
The result for `CN(C)c1ccc(N=Nc2ccc(C(C)(C)C)cc2)cc1` reads 5.55%; that for `O=C(O)c1cccc(-n2cnc3c(=O)[nH]cnc32)c1`, -5.85%; that for `N#CC1(C#N)C(c2ccccc2)C=CC12OCCCO2` (stereo not given), 3.9%.
Under `CCCC1(C(OC)OC)NC(=O)N(Cc2ccccc2)C1=O` (stereo not given) stands 5.15%.
For `Cc1cc2[nH]c(=O)c(=O)[nH]c2cc1C`, the growth inhibition was 7.15%.
The result for `COc1ccc(I)cc1` reads 3.65%.
Under `c1ccc(CN2COc3ccc4c5c(ccc4c3C2)OCN(Cc2ccccc2)C5)cc1` stands -6.7%.
The result for `CCCCCC#CC(=O)OC` reads -17.4%; that for `Nc1nc([O-])c([I+]c2ccccc2)c(=O)[nH]1`, 3.7%; that for `Cc1[nH]c(-c2ccccc2)c2nc(N(C)C)oc(=O)c12`, 17.4%.
Take `CN1CCCC1c1cccnc1.O=C(O)c1ccccc1O.O=C([O-])c1ccccc1[OH2+].O=C([O-])c1ccccc1[OH2+].O=C([O-])c1ccccc1[OH2+].[Mn+2]` (stereo not given): the growth inhibition was -10.3%.
For `Cc1cc2c(c(C(=O)NCCC(=O)N[C@@H](C)C(=O)OCc3ccccc3)c1)Oc1c(cc(C)cc1C(=O)NCCC(=O)N[C@@H](C)C(=O)OCc1ccccc1)S2`, the growth inhibition was 30.1%.
Under `C=CC(C)(C)/C=C/C=O` stands -12.1%.
The result for `CCCCSc1nc2c(=O)n(C)c(=O)n(C)c2n1C` reads 10.8%; that for `O=C(O)c1cccc(/C=N/O)c1O`, -6.45%.
Under `N#CC1=C(c2ccccc2)C(=C2Nc3ccccc3N2)C2S/C(=C\c3ccccc3)C(=O)N2C1=N` (stereo not given) stands 10.4%; under `CCc1ccc(/C(C#N)=C/c2ccc(N(C)CCC#N)cc2)cc1`, 18.8%.
For `Nc1ccc2c(c1)C1C(C3C2C2(Cl)C(Cl)=C(Cl)C3(Cl)C2(Cl)Cl)C2(Cl)C(Cl)=C(Cl)C1(Cl)C2(Cl)Cl` (stereo not given), the growth inhibition was 21.9%.
